Cav3 T inh: blocks human Cav3.2 T-type calcium channel; 4% of 100,000 active; O95180; Cav3.2-expressing cells, Fluo-4 calcium fluorescence FDSS; active compounds read low; B-score at 10 µM;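 active = single-dose well whose peak fluorescence ratio is a statistical outlier from its plate by either plate-standardised score or position-corrected B-score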
CYP2C9 inhib: blocks human cytochrome P450 2C9 | P11712 | CYP2C9 Supersomes, luciferin-H conversion, luminescence | inhibition, % at 5 µM | 20% of 96,000 active | AID 777;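 active = blocking of liver enzyme CYP2C9 beyond about 50% at 5 µM, limit read from the data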
Target sequence (P11712 whole entry, looked up): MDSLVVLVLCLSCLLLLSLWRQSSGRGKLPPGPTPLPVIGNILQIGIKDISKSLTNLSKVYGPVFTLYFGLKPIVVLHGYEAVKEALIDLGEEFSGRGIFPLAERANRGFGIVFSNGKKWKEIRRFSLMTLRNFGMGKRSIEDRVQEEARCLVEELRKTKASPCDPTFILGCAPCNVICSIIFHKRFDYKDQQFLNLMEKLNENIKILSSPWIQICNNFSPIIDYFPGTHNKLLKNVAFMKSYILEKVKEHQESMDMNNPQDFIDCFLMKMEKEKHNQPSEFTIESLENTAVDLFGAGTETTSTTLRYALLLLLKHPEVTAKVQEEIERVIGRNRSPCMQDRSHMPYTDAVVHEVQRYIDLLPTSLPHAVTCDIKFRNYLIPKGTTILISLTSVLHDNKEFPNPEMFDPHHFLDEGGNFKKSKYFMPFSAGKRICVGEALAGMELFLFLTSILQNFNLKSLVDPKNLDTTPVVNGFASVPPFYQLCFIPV
CYP2C9 activ: activators of human CYP2C9; P11712; recombinant CYP2C9, luciferin-H conversion, luminescence; active compounds read high; factor 1 = untreated enzyme, 0 = blocked; activation factor at 5 µM; 1.4% of 96,000 active; AID 1024;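 active = activation factor of 2 or more for CYP2C9 at a 5 µM dose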
CYP2C19 act: increases human CYP2C19 enzyme activity; P33261; recombinant CYP2C19, luciferin-H EGE luminescence; active compounds read high; 0 = fully inhibited enzyme, 1 = untreated enzyme; activation factor at 5 µM; 96,000 tested, under 10 active; AID 1025;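 active = activation factor of at least 2 at 5 µM in the primary screen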
CYP2C19 inh: human CYP2C19 inhibition; 21% of 96,000 active; inhibition, % at 5 µM; CYP2C19 Supersomes, luciferin-H EGE luminescence, 30 min;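 active = CYP2C19 inhibition above a set limit at 5 µM in the primary screen, cut at about 50% in these data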
Each line names hits and unclear results; the compound was inactive in the other large screens. Only some compounds are listed: those with a hit (about 27% of all), similar ones and a draw of the others.

Fc1ccc(-n2c(Cc3ccccc3)nnc2SCc2nc(-c3cccs3)no2)cc1	CYP2C9 inhib 74.5
CC(=O)Nc1ccc(S(=O)(=O)Oc2cccc(N3C(=O)C4CCCCC4C3=O)c2)cc1 (stereo not drawn)	CYP2C9 inhib 75
COc1cccc(/C=N/n2c(-c3cccs3)n[nH]c2=S)c1	none
Cc1cc(N2CC34C=CC(O3)C(C(=O)O)C4C2=O)no1 (stereo not drawn)	none
CCC1S/C(=N\S(=O)(=O)c2cccs2)N(C2CCCCC2)C1=O (stereo not drawn)	CYP2C9 inhib 56.7, CYP2C19 inh 78.7
Cc1ccc(S(=O)(=O)NNc2nc3ccccc3nc2C(F)(F)F)cc1	Cav3 T inh -3.4, CYP2C9 inhib 50, CYP2C19 inh 67
CC(C)N1CCc2c(sc(NC(=O)c3cc(-c4cccs4)nc4ccccc34)c2C(N)=O)C1	none (no result: CYP2C9 inhib, CYP2C9 activ, CYP2C19 act, CYP2C19 inh)
CC(=O)c1cccc(NC(=O)N2CCCC2C(=O)Nc2ccccc2C)c1 (stereo not drawn)	CYP2C9 inhib 55.7
Cc1ccc(-n2c(C)cc(/C=N/NC(=O)CN(c3ccc(C)cc3C)S(C)(=O)=O)c2C)cc1	Cav3 T inh -8.4
Cc1noc(C)c1C(=O)NCc1ccccc1	none
CCOC(=O)CSc1nnc(CSc2nc3ccccc3c(=O)[nH]2)n1-c1ccccc1	none (no result: Cav3 T inh)
O=C(c1cccc(F)c1)N1CCCC(C(=O)N2CCCC2)C1 (stereo not drawn)	none
CC(C)(C)[C@H]1C=C(C(N)=O)O[C@@H](OCc2ccc(CO)cc2)C1	none (no result: CYP2C9 inhib, CYP2C9 activ, CYP2C19 act, CYP2C19 inh)
O=C(CCC(=O)N1CCc2ccccc21)Nc1ccccc1	CYP2C19 inh 92.5
CC1(C)Cc2c(ccc3ccccc23)C(NNC(=O)c2cccnc2)=N1	none
COc1ccc(S(=O)(=O)n2nc(OC(=O)c3cccs3)cc2NC(=O)c2cccs2)cc1	none (no result: CYP2C9 inhib, CYP2C9 activ, CYP2C19 act, CYP2C19 inh)
CCOC(=O)c1ccc(NC(=O)CCC(CC)C(=O)O)cc1 (stereo not drawn)	none (no result: Cav3 T inh)
COc1cccc(-c2csc(N3CCN(S(=O)(=O)c4ccc(F)cc4)CC3)n2)c1	none
COC(=O)Cn1c(=O)sc2ccccc21	none
Cc1cc(NC(=O)C2CC(=O)OC2c2ccccc2)no1 (stereo not drawn)	CYP2C19 inh 52.5
CCOC(=O)c1ccc(NC(=O)CSC2=NC(=O)C(CC)C(=O)N2)cc1 (stereo not drawn)	none (no result: CYP2C9 inhib, CYP2C9 activ, CYP2C19 act, CYP2C19 inh)
O=C1CCc2cc(S(=O)(=O)N3CCC(C(=O)NCc4ccccn4)CC3)ccc2N1	none (no result: Cav3 T inh)
CCOc1ccc(S(=O)(=O)N(CCO)CCO)cc1-c1nc2c(C(C)(C)C)nn(C)c2c(=O)[nH]1	CYP2C9 inhib 59.3
COc1nc(C)ccc1-c1noc(-c2ccncc2)n1	none (no result: CYP2C9 inhib, CYP2C9 activ, CYP2C19 act, CYP2C19 inh)
COc1ccccc1-n1c(SCC(=O)NC2CCCC2)nc2cccnc21	none
COc1ccc(S(=O)(=O)Nc2ccc(Cl)cn2)c(C)c1C	CYP2C9 inhib 53
O=c1oc2c3c4c(cc2c(C(F)(F)F)c1CCN1CCOCC1)CCCN4CCC3	Cav3 T inh -6.62
Cc1c(NC(=O)c2ccccc2N(C)S(=O)(=O)c2ccccc2)c(=O)n(-c2ccccc2)n1C	none
C/C(=N/NS(=O)(=O)c1ccc(F)cc1)c1ccc(NC(=O)c2ccc(C)o2)cc1	CYP2C9 inhib 95
O=C(CSc1nnc(-c2ccncc2)o1)Nc1ccccc1Cl	CYP2C19 inh 90
CCC1CCCCN1CCCn1c(=S)[nH]c2ccccc2c1=O (stereo not drawn)	none
Cc1ccc(C)c(NC(=O)CSc2nnc(CCNC(=O)OC(C)(C)C)o2)c1	CYP2C19 inh 80 (no result: Cav3 T inh)
CCOC(=O)N1CCN(S(=O)(=O)c2cc(OCC(=O)NC3CCCCC3)c(C)cc2Cl)CC1	CYP2C9 inhib 62, CYP2C19 inh 54
O=Cc1nc(-c2ccccc2Cl)n2ccccc12	CYP2C9 activ 2.2
C=CCc1cccc2cc(C(=O)N(CC)CC)c(=O)oc12	CYP2C9 activ 2.2
CCCCn1c(SCc2ccccn2)nc2c1c(=O)n(C)c(=O)n2C	none (no result: CYP2C9 inhib, CYP2C9 activ, CYP2C19 act, CYP2C19 inh)
CCOC(=O)c1cnc(-n2cc(C)cn2)nc1Nc1ccccc1OC	none
Cc1ccc2nc(N/N=C\c3ccc([N+](=O)[O-])o3)nc(-c3ccccc3)c2c1	CYP2C9 inhib 87, CYP2C19 inh 73 (no result: Cav3 T inh)
CC1Oc2ccccc2N(Cc2ccccc2Cl)C1=O (stereo not drawn)	none (no result: CYP2C9 inhib, CYP2C9 activ, CYP2C19 act, CYP2C19 inh)
Oc1cccc(C(=S)N2CCN(Cc3ccccc3)CC2)c1	CYP2C9 inhib 68, CYP2C19 inh 100
CN(CC(=O)N1CCN(c2ccccc2)CC1)S(=O)(=O)c1cnc[nH]1	CYP2C9 inhib 100, CYP2C19 inh 92
COc1ccc2[nH]c(=O)c(CN(C3CCCCC3)C(c3nnnn3Cc3ccco3)C(C)C)cc2c1 (stereo not drawn)	CYP2C9 inhib 95, CYP2C19 inh 60 (no result: Cav3 T inh)
Cc1cc(Cl)ccc1OCCCC(=O)N1CCN(C)CC1	CYP2C9 activ 2.1, CYP2C19 inh 51
COC(=O)c1ccccc1NC(=O)c1ccccc1OC	none
COc1ccc(/C=N/NC(=O)c2csc(-n3nc(C)cc3C(F)(F)F)n2)cc1	none
Cc1ccc(C(CC(=O)O)C2CCOC(C)(C)C2)cc1 (stereo not drawn)	none
COc1ccc(CCNC(=O)C2CC(c3ccccc3F)=NO2)cc1 (stereo not drawn)	none (no result: CYP2C9 inhib, CYP2C9 activ, CYP2C19 act, CYP2C19 inh)
Nc1nc(CN2CCN(Cc3ccc4c(c3)OCO4)CC2)nc(Nc2ccccc2)n1	none
C=CCn1c2ccccc2c2nnc(SCC(=O)OCN3C(=O)c4ccccc4C3=O)nc21	none (no result: CYP2C9 inhib, CYP2C9 activ, CYP2C19 act, CYP2C19 inh)
COc1cccc(C(C(=O)NC2CCCC2)N(Cc2ccccc2OC)C(=O)c2ccco2)c1 (stereo not drawn)	none (no result: CYP2C9 inhib, CYP2C9 activ, CYP2C19 act, CYP2C19 inh)
COc1ccc(-c2nc(-c3ccccc3OC)no2)cc1OC	CYP2C19 inh 61.1
CCc1nc2ccccc2n1CC(=O)N(C(C)CC)C1CCS(=O)(=O)C1 (stereo not drawn)	none
COc1ccc(Br)cc1/C=c1\sc2nc(-c3ccco3)nn2c1=O	CYP2C9 inhib 61, CYP2C19 inh 62
Cc1ccc(N(CC(=O)NCc2cccs2)S(=O)(=O)c2cccs2)cc1	CYP2C9 inhib 74.3, CYP2C19 inh 95.9
O=C(CN(Cc1ccc2c(c1)OCO2)C(=O)c1cnsn1)NC1CCCC1	CYP2C19 inh 88 (no result: Cav3 T inh)
CC(C)(C)n1nnnc1C(c1ccc(C(F)(F)F)cc1)N(Cc1ccc(F)cc1)Cc1ccco1 (stereo not drawn)	Cav3 T inh -4.27 (no result: CYP2C9 inhib, CYP2C9 activ, CYP2C19 act, CYP2C19 inh)
O=C(CN(Cc1cccs1)C(=O)CSc1nnc(COc2ccccc2)o1)NC1CCCCC1	none (no result: CYP2C9 inhib, CYP2C9 activ, CYP2C19 act, CYP2C19 inh)
CC1(OC(=O)c2cccs2)C(=O)C=C2C=C(c3ccc(C#N)cc3)OC=C2C1=O (stereo not drawn)	none (no result: CYP2C9 inhib, CYP2C9 activ, CYP2C19 act, CYP2C19 inh)
CCOc1ccc(C(=S)NC2CCCCC2)cc1OC	none
O=C(NC1CCCCC1)C(c1ccc(F)cc1)N(Cc1ccc2c(c1)OCO2)C(=O)c1cnsn1 (stereo not drawn)	none (no result: CYP2C9 inhib, CYP2C9 activ, CYP2C19 act, CYP2C19 inh)
CCOC(=O)CSc1ccc(S(=O)(=O)N(C)C2CCCCC2)cc1[N+](=O)[O-]	CYP2C9 inhib 88.2, CYP2C19 inh 64.5
COc1ccc2nc(NC(=O)c3cccc(OCc4c(C)noc4C)c3)sc2c1	none (no result: Cav3 T inh)
Cc1ccccc1SCc1noc(C(=O)NC(C)C)c1C(=O)O	none

Source: PubChem BioAssay
